# Assay outcomes from PubChem BioAssay.
# Shn3 3UTR inh = reduction of Shn3 3'UTR firefly luciferase signal, primary screen, Schnurri-3 inhibitor project, cell-based, Clone20 osteoblasts, set 2. Clone20 osteoblast Shn3 3'UTR firefly luciferase, 24 h. inhibition, % at 12.5 µM. 0.52% of 360,000 active. AID 588674, 2011;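 active = mean inhibition of at least 75% with every replicate also reaching 75%; inconclusive = mean inhibition at least 75% but some replicate below; inactive = mean inhibition below 75%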;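 note: 0% = median of neutral control wells and 100% = pilot-screen positive control compound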
# N-glyco inh = increase of ERlucT glycosylation luciferase signal, primary screen, N-linked glycosylation inhibitor project, D54 ERlucT cells, luminescence, set 2 | D54 ERlucT glycosylation luciferase reporter, 24 h; percent of 100 nM tunicamycin response | reporter increase, % at 12.5 µM | AID 588692, 2011 | 0.23% of 360,000 active;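 active = mean luciferase reporter signal, scaled so untreated is 0 and the glycosylation-blocking control 100, at or above a set limit in every replicate; inconclusive = mean reaches the limit but not every replicate does; inactive = mean below the limit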;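 note: luciferase carries N-glycosylation sites so blocking glycosylation raises the light; 0% = median of neutral control wells and 100% = median of 100 nM tunicamycin wells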
# LMP1 NFkB inh = EBV LMP1-driven NF-kappaB luciferase reporter inhibitors, primary screen, cell-based, luminescence, single point; LMP1-induced NF-kappaB luciferase reporter cells; inhibition, % at 12.5 µM; 0.69% of 350,000 active; in the data active = inhibition above about 41%; inconclusive = no clear call, values can overlap the other calls;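 note: 0% = neutral control wells and 100% = reference inhibitor control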
# PAX8 reporter = inhibitors of PAX8-driven TPO luciferase reporter, primary screen, RMG-I cells, single concentration | 1.2% of 360,000 active | inhibition, % at 12.6 µM | AID 652154, 2013 | SteadyGlo, 24 h;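 active = mean replicate inhibition at least 60% with every replicate also reaching 60%; inconclusive = only one of the two criteria is met; inactive = mean below 60% and not all replicates reaching 60%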;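 note: luciferase light reporting Pax8 driven TPO promoter activity; plate controls were median of neutral control wells for no effect and mitoxantrone controls for full effect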
# Env fusion inh = inhibitors of HIV-1 Env-driven cell-cell fusion, primary screen, HeLa-JRFL effector, CEM21 target cells, luciferase. inhibition, % at 12.3 µM. 1.1% of 360,000 active. AID 651610, 2012;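 active = mean replicate inhibition score of at least 50 and every replicate individually at or above 50; inconclusive = only one of the two criteria met; inactive = mean below 50 and not all replicates reaching 50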;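 note: 0% = plate neutral controls and 100% = maraviroc near 300 nM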
# NSD2 inh = NSD2 histone methyltransferase inhibitors, primary screen, biochemical, AlphaScreen, single concentration, set 2 | Histone-lysine N-methyltransferase NSD2 (Homo sapiens), O96028 | NSD2 peptide methylation, 120 min | inhibition, % at 12.5 µM | 0.54% of 310,000 active; in the data active = inhibition above about 50%
# Target sequence (O96028 whole entry, looked up): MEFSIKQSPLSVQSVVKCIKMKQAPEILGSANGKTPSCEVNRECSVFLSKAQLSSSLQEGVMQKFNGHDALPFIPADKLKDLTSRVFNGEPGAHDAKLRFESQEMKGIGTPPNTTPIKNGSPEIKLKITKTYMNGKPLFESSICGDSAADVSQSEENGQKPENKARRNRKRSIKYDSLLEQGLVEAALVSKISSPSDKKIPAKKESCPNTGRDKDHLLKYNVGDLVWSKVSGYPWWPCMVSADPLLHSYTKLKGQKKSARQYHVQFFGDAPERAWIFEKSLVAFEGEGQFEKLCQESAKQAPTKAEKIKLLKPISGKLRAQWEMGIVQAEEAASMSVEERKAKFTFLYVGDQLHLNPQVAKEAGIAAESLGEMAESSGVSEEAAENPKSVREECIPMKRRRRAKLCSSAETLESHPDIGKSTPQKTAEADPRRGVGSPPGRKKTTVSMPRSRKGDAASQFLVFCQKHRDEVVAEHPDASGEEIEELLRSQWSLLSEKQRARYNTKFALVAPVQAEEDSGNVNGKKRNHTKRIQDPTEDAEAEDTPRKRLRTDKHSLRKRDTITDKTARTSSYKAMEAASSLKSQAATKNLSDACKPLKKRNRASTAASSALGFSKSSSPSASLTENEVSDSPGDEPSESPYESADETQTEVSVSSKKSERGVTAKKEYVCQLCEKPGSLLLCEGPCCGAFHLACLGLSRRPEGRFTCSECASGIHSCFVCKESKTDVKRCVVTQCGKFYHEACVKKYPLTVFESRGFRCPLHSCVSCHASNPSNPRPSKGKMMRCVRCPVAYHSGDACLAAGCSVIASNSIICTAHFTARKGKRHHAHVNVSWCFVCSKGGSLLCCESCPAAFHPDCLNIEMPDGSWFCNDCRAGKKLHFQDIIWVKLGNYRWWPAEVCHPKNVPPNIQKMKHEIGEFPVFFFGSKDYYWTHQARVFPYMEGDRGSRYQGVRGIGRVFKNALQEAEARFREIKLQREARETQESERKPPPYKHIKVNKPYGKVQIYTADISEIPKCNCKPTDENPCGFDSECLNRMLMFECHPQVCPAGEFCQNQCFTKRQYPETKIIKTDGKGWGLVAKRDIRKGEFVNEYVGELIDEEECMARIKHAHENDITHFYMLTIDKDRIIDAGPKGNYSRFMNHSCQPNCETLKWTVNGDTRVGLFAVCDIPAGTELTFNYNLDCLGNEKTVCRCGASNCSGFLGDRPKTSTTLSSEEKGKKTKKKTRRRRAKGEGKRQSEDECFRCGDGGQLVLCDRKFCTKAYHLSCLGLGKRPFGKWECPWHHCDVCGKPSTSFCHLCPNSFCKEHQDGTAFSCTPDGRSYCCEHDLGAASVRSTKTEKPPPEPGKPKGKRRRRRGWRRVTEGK
# * marks the source's active call; other numbers are inactive results; ? = inconclusive; nt = no result given; [ ] = remark or other dose. An excerpt weighted towards active compounds, which were near 2.8% of everything screened.
SMILES,Shn3 3UTR inh,N-glyco inh,LMP1 NFkB inh,PAX8 reporter,Env fusion inh,NSD2 inh
CCN1C(=O)Nc2cccc3cccc1c23,nt,30*,14,-40,62*,5
Cc1cccc(C(=O)Oc2ccccc2C2C[C@]3(C)CC(=O)NC3N2C(=O)c2cccc(C)c2)c1 (stereo not given in full),-8,5,4,11,48*,3
CC(C)Cn1c([N+](=O)[O-])nc2c1c(=O)[nH]c(=O)n2C,nt,8,-3,78*,5,20
Cc1ccnc(NC(=O)c2cccc(NC(=O)c3ccccc3F)c2)c1,nt,nt,nt,nt,nt,-2
Cc1ccc(-n2[nH]c(C)c(/C=N/Nc3ccc([N+](=O)[O-])cc3[N+](=O)[O-])c2=O)cc1C,1,-5,2,17,39,62*
COc1ccc(S(=O)(=O)N(C)C[C@@H]2Oc3ccc(N(C)C)cc3C(=O)N([C@H](C)CO)C[C@@H]2C)cc1,nt,nt,nt,0,59*[16.7 µM],nt
Cc1ccc(OCC(O)CNC(C)c2ccccc2)cc1C (stereo not given),26,1,3,16,60*,3
Cc1ccc(/C=C/c2nnc(-c3cccs3)o2)cc1,-44,-14,-9,nt,-169,2
Cc1ccc(COc2cccc3c2CCN(Cc2ccc(F)cc2)C3=O)cc1,14,-10,25,13,25,-2
C[C@H]1CCCCO[C@@H](CN(C)C)[C@@H](C)CN([C@@H](C)CO)C(=O)c2cc(NS(=O)(=O)c3cn(C)cn3)ccc2O1,nt,nt,nt,-7,27[16.7 µM],nt
CC(C)(C)[C@H](N)C(=O)N[C@H]1CCC2C3CC=C4C[C@@H](O)CC[C@]4(C)C3CC[C@@]21C (stereo not given in full),12,-8,-95,95*,-42,0
CCC(C)Oc1cc(-c2ccnc(Nc3cccc(Cl)c3)n2)ccn1 (stereo not given),-31,13,-105,-84,66*,nt
C[C@@H]1CCCCO[C@H](CN(C)S(=O)(=O)c2ccc(Cl)cc2)[C@H](C)CN([C@@H](C)CO)C(=O)c2cc(NS(=O)(=O)c3ccc(Cl)cc3)ccc2O1,nt,nt,nt,74*,-86[16.7 µM],nt
Cc1cc(NC(=O)c2ccc(C)s2)n(-c2nc3ccccc3[nH]2)n1,16,5,67*,-39,-17,3
COc1ccc(Cl)cc1NC(=O)CN(C1CCCCC1)S(C)(=O)=O,-11,-1,-11,-8,125*,nt
CN1CCN(C(=O)C[C@@H]2C[C@H]3c4cc(NC(=O)Nc5ccccc5F)ccc4O[C@H]3[C@@H](CO)O2)CC1,nt,nt,nt,-9,21[16.7 µM],nt
COc1ccc(OCCCC(=O)Nc2ccc(OC)c(S(=O)(=O)N3CCOCC3)c2)cc1,-28,1,-2,9,0,1
Cc1ccc(S(=O)(=O)Nc2ccc3c(c2)C(=O)N([C@@H](C)CO)C[C@@H](C)[C@@H](CN(C)C)OCCCC[C@H](C)O3)cc1,nt,nt,nt,87*,-62[16.7 µM],nt
O=C1CC(C(=O)N(c2ccccc2)C(C(=O)NC2CCCC2)c2ccncc2)CS1 (stereo not given),19,1,-2,0,10,-1
COc1ccc(-c2ccc([C@H]3[C@H](CO)N4CCCCN(C(=O)NC(C)C)C[C@@H]34)cc2)cc1,nt,nt,nt,-6,nt,nt
O=C1Nc2ccccc2/C1=N\N=C\C1=C(N2CCOCC2)C(=C\c2ccccc2)/CC1,19,1,11,nt,64*,6
CC(C)(C)c1ccc(N/N=C(\C#N)S(=O)(=O)C(C)(C)C)cc1,0,-3,1,26,26,8
COc1ccc(S(=O)(=O)N(C)C[C@H]2OCCCC[C@@H](C)Oc3ccc(NC(=O)Nc4ccccc4)cc3C(=O)N([C@H](C)CO)C[C@@H]2C)cc1,nt,nt,nt,1,10[16.7 µM],nt
O=C1[C@@H]2[C@@H](CC(COc3ccccc3)=C3[C@@H](c4ccccc4)OB(O)C[C@@H]32)C(=O)N1Cc1ccccc1,nt,nt,nt,12,26[16.7 µM],nt
Cc1ccc(N=CC2=C(O)CC(c3ccc(Cl)cc3)CC2=O)cc1 (stereo not given),0,-2,-10,146*,nt,-5
SMILES,Shn3 3UTR inh,N-glyco inh,LMP1 NFkB inh,PAX8 reporter,Env fusion inh,NSD2 inh
COCC(=O)Nc1ccc2c(c1)[C@@H]1C[C@@H](CC(=O)NCc3cccnc3)O[C@@H](CO)[C@@H]1O2,nt,nt,nt,-6,10[16.7 µM],nt
CC(=O)Nc1ccc(N(CC(O)Cn2c3ccccc3c3ccccc32)S(=O)(=O)c2ccc(C)cc2)cc1 (stereo not given),29,-5,-8,31,105*,-1
COc1ccc(OC)c(/C=C/C(=O)N2C(=O)c3cccc(N)c3C2=O)c1,92*,11,-32,8,-13,-6
COc1cccc2c1C(CO)N1C(C#N)C3CC(C(=O)O)C(C1C2)N3C (stereo not given),-94,-11,89*,nt,nt,nt
CCCC(=O)Nc1ccc2c(c1)OC[C@@H](C)N(Cc1cccc(F)c1)C[C@@H](C)[C@H](OC)CN(C)C2=O,nt,nt,nt,3,nt,nt
CC(C)C#Cc1ccc2c(c1)O[C@H](CN(C)C(=O)c1cccnc1)[C@@H](C)CN([C@@H](C)CO)S2(=O)=O,nt,nt,nt,nt,11[16.7 µM],nt
Cc1c(C(=O)O)sc2nc(-c3cccs3)cc(C(F)(F)F)c12,-14,1,-2,8,-8,4
O=C(Nc1cccc(F)c1)N1C[C@@H]2N[C@H](C1)C2c1ccc(-c2ccncc2)cc1 (stereo not given in full),nt,nt,nt,-10,nt,nt
C[C@@H]1CN([C@@H](C)CO)C(=O)c2cccc(NS(=O)(=O)c3cn(C)cn3)c2O[C@H]1CN(C)Cc1ccc(C(=O)O)cc1,nt,nt,nt,nt,14[16.7 µM],nt
COc1cccc(S(=O)(=O)Nc2ccc3c(c2)[C@H]2C[C@H](CC(=O)NCc4ccc(Cl)cc4)O[C@@H](CO)[C@H]2O3)c1,nt,nt,nt,31,57*[16.7 µM],nt
CCCN(C)C[C@@H]1Oc2ncc(C#CC3(O)CCCC3)cc2C(=O)N([C@@H](C)CO)C[C@@H]1C,nt,nt,nt,nt,-2[16.7 µM],nt
CC(C)NC(=O)Nc1ccc2c(c1)C(=O)N([C@H](C)CO)C[C@@H](C)[C@@H](CN(C)Cc1ccncc1)OCCCC[C@@H](C)O2,nt,nt,nt,-21,28[16.7 µM],nt
CN=c1sc(C(=O)Nc2cccc(Cl)c2)cc(=O)n1C,19,31*,8,nt,-10,3
Cc1ccccc1-c1ccc2c(c1)O[C@@H](CN(C)C(=O)Nc1ccc(C(F)(F)F)cc1)[C@@H](C)CN([C@H](C)CO)S2(=O)=O,nt,nt,nt,-28,-25[16.7 µM],nt
Cc1[nH]c2ccccc2c1/C=N/NC(=O)c1cc(-c2ccncc2)nc2ccccc12,-8,37*,-9,32,20,-1
CN(C)C(=O)c1cccc(-c2ccc([C@@H]3[C@@H](CO)N4C(=O)CNC[C@@H]34)cc2)c1,nt,nt,nt,-24,nt,nt
O=C(c1cccnc1)N1CC[C@@H]2[C@H]1c1cc(-c3ccc(F)cc3)ccc1N[C@@H]2CO,nt,nt,nt,-1,nt,nt
COc1ccc(NCC(O)COc2ccc(C(C)(C)C)cc2)cc1 (stereo not given),25,0,43*,-6,-14,nt
